Reference: PubChem BioAssay
For some of these results: Entries with a potency or affinity are not part of this list. Activity calls are given as the source filed them.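 The calls were made as follows, unless noted: active = calcium signal cut by more than 3 SD below the full-agonist control yet still positive, in both repeats and the earlier primary screen; inactive = the rest.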

Tests used:
[1] = tested on: TRPC4 beta (transient receptor potential cation channel C4), mouse; experiment: TRPC4 cation channel opening, retest – cell-based, Fluo4 calcium, HEK293 TRPC4beta/mu-opioid, duplicates, 10 µM, confirmation (AID 2426;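 active = fluorescence ratio normalized to control raised more than 50% in primary screen plus both repeat runs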;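 as to activation: percent rise of integrated ratio over buffer wells lacking compound which define 0%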); conditions: Fluo4 calcium fluorescence, at 10 µM; active compounds read high
[2] = tested on: transient receptor potential cation channel C4 beta (TRPC4), mouse; experiment: TRPC4 cation channel opening, second retest – cell-based, second round, Fluo4, HEK293 TRPC4beta/mu-opioid, 1 µM, confirmation (AID 2461;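 active = primary screen active and over 50% activation in each of two duplicate runs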); conditions: Fluo4 calcium fluorescence, at 1 µM; active compounds read high
[3] = tested on: TRPC4 (transient receptor potential cation channel C4 beta), mouse; experiment: potentiation of DAMGO EC20 TRPC4 response – cell-based, second round, Fluo-4, HEK293 TRPC4beta/mu-opioid, 1 µM, confirmation (AID 2554;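 active = primary screen hit whose fluorescence ratio, in both repeats, exceeds the weak agonist control mean by 3 SD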); conditions: DAMGO EC20, Fluo-4 calcium flux, at 1 µM; active compounds read high
[4] = tested on: TRPC4 beta (transient receptor potential cation channel C4), mouse; experiment: potentiation of DAMGO EC20 TRPC4 response – cell-based, Fluo-4, HEK293 TRPC4beta/mu-opioid, confirmation (AID 2555;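 active = primary screen hit whose calcium fluorescence ratio, in both repeats, exceeds the weak agonist control mean by 3 SD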); conditions: DAMGO EC20, Fluo-4 calcium flux, at 10 µM; active compounds read high
[5] = molecular target: Short transient receptor potential channel 4 (Mus musculus) (UniProt Q9QUQ5); experiment: blockers of DAMGO-evoked TRPC4 calcium flux – cell-based, Fluo4, HEK293 TRPC4beta/mu-opioid, confirmation (AID 2636); conditions: at 10 µM; active compounds read high
Short transient receptor potential channel 4 (Mus musculus), sequence (Q9QUQ5 whole entry, looked up): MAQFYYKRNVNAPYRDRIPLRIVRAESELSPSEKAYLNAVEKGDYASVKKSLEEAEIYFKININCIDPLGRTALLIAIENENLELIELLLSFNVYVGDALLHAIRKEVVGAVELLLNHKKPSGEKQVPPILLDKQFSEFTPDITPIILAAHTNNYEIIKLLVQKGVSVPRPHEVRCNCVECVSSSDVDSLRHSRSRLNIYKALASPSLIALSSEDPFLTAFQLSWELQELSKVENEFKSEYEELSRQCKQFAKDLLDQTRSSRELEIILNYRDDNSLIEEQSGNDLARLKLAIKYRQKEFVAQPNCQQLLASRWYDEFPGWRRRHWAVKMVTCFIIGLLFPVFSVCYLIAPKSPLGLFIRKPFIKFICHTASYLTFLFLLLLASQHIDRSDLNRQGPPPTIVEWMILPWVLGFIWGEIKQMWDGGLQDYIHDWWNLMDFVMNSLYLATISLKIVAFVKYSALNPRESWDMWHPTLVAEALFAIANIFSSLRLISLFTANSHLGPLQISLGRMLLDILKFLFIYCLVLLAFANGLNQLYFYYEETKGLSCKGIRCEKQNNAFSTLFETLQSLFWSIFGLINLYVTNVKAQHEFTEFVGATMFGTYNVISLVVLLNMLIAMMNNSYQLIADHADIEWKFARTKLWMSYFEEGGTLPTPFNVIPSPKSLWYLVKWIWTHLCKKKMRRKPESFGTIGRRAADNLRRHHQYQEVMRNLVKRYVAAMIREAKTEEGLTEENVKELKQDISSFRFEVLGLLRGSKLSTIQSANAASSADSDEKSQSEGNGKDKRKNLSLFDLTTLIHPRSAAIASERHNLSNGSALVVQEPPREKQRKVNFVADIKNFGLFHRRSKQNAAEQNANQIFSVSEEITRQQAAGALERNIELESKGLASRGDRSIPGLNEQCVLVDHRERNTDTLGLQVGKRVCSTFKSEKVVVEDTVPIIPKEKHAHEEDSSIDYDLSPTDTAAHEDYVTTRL

[6] = molecular target: Short transient receptor potential channel 4 (Mus musculus) (UniProt Q9QUQ5); experiment: blockers of DAMGO-evoked TRPC4 calcium flux – cell-based, second round, Fluo4, HEK293 TRPC4beta/mu-opioid, 1 µM, confirmation (AID 2637;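 active = calcium signal ratio cut to more than 3 SD under the fully stimulated control mean yet still positive, in both repeats and the primary screen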); conditions: at 1 µM; active compounds read high
[7] = molecular target: Short transient receptor potential channel 4 (Mus musculus) (UniProt Q9QUQ5); experiment: calcium entry via TRPC4 opening agents – cell-based, HEK293 TRPC4/mu-opioid, Fluo-4 calcium, dose response (AID 434937;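 active = primary screen activator hit with a dose response curve and TRPC4 channel activation at any tested dose; inactive = no activation, no dose response, or not a primary hit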)
[8] = molecular target: Short transient receptor potential channel 4 (Mus musculus) (UniProt Q9QUQ5); experiment: potentiation of DAMGO-evoked TRPC4 calcium signal – cell-based, HEK293 TRPC4/mu-opioid, Fluo-4 calcium, EC20 DAMGO, dose response (AID 434941;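 active = earlier screen potentiator hit that boosts the TRPC4 ion channel at some dose, with a dose response; inactive = no potentiation, no dose response, or not a prior hit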;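 also: calcium entry triggered by an EC20 dose of DAMGO at the co-expressed mu-opioid receptor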)
[9] = molecular target: Short transient receptor potential channel 4 (Mus musculus) (UniProt Q9QUQ5); experiment: block of DAMGO-driven TRPC4 calcium entry – cell-based, HEK293 TRPC4/mu-opioid, Fluo-4 calcium, dose response (AID 434942;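 active = primary screen inhibitor hit that blocks the TRPC4 channel at some tested dose, yielding a dose curve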)
[10] = molecular target: Short transient receptor potential channel 6 (Mus musculus) (UniProt Q61143); experiment: TRPC6 blockade by TRPC4 inhibitor hits – cell-based, HEK293, membrane potential dye, duplicate, selectivity assay for TRPC4 inhibitor project, confirmation (AID 434948;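 active = active in primary screen and both duplicates, each dropping signal beyond three positive-control SD with fluorescence still positive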); conditions: HEK293 TRPC6, membrane potential dye fluorescence, at 10 µM, stimulated with maximal-effect acetylcholine; active compounds read high
Short transient receptor potential channel 6 (Mus musculus), sequence (Q61143 whole entry, looked up): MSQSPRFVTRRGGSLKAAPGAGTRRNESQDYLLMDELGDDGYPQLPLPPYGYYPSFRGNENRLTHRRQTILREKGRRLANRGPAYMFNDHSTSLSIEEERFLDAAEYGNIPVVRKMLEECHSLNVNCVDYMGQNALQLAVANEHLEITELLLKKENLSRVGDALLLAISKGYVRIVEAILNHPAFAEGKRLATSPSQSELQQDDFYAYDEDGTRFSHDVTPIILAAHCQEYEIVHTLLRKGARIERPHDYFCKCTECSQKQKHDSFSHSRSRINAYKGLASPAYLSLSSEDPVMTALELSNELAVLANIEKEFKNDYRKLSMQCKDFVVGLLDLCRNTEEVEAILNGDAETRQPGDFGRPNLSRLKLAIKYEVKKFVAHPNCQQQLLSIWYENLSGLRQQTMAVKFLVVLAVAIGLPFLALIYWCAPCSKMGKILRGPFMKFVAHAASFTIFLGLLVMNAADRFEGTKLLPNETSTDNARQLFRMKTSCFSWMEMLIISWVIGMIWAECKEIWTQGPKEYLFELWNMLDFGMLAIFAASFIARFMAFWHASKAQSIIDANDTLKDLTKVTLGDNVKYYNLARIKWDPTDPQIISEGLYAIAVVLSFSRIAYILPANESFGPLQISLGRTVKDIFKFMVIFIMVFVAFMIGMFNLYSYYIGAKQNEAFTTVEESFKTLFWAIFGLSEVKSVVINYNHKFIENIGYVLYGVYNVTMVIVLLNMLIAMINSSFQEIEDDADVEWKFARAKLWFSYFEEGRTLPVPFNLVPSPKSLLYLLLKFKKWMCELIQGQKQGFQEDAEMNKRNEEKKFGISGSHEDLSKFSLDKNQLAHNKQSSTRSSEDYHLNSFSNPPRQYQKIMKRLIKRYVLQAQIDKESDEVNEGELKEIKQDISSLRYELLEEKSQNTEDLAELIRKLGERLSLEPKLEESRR

[11] = molecular target: Short transient receptor potential channel 6 (Mus musculus) (UniProt Q61143); experiment: TRPC6 opening by TRPC4 activator hits – cell-based, HEK293, membrane potential dye, duplicate, selectivity assay for TRPC4 activator project, confirmation (AID 434950;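 active = membrane potential signal rise above negative control mean plus 3 SD in both duplicates, also active in the earlier TRPC4 screen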;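 as to activation: 0% = buffer only wells and 100% = acetylcholine maximal-effect wells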); conditions: HEK293 TRPC6, membrane potential fluorescence, at 10 µM; activation: active compounds read high; outcome: activation
[12] = molecular target: Short transient receptor potential channel 6 (Mus musculus) (UniProt Q61143); experiment: positive modulators of mouse TRPC6 channel – HEK293 cells, membrane potential dye, duplicate, selectivity assay for TRPC4 potentiator project, confirmation (AID 434952;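 active = compound raising the membrane signal above positive-control mean plus 3 SD in both repeats, and a primary screen hit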); conditions: HEK293 TRPC6, membrane potential dye fluorescence, at 10 µM, maximal acetylcholine added after compound; active compounds read high
[13] = molecular target: Short transient receptor potential channel 4 (Mus musculus) (UniProt Q9QUQ5); experiment: calcium flux activators in TRPC4/5HT1a cells, counter-screen for TRPC4 activator project, cell-based, second counter screen, HEK293 TRPC4/5HT1a, Fluo-4 (AID 434977;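 active = calcium signal rise above buffer-control mean plus 5 SD in both duplicates, and also a hit in the primary screen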;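 as to activation: plate controls were assay buffer for no effect and maximal serotonin response for full effect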); conditions: Fluo-4 calcium flux, at 10 µM; active compounds read high
[14] = serotonin-gated TRPC4 signal block – cell-based, second counter screen, HEK293 TRPC4/5HT1a, Fluo-4, counter-screen for TRPC4 inhibitor project, confirmation (AID 434978;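 active = primary screen active whose calcium signal fell more than 3 SD beyond the full-serotonin control mean in both duplicate plates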;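 as to outcome: serotonin given first at submaximal then at maximal dose after compound preincubation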); conditions: Fluo-4 calcium flux, at 10 µM, serotonin added to trigger calcium flux; active compounds read high
[15] = tested on: TRPC4 (mouse), co-expressed with 5HT1a in HEK293; experiment: enhancement of serotonin-evoked TRPC4 response – cell-based, second counter screen, HEK293 TRPC4/5HT1a, Fluo-4, counter-screen for TRPC4 potentiator project, confirmation (AID 434979;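 active = signal rise over 3 SD above mean of control wells given weak agonist, in both repeats and first screen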); conditions: Fluo-4 calcium flux, at 10 µM, serotonin added at its EC20 dose; active compounds read high
[16] = nonspecific calcium rise without TRPC4 – cell-based, HEK293 mu-opioid receptor line, counter-screen for TRPC4 activator project, confirmation (AID 449723;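 active = hit in primary screen, with calcium signal over 5 SD above buffer well mean in both duplicates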;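 also: counter screen cells carry the mu-opioid receptor alone and lack TRPC4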); conditions: HEK293 mu-opioid cells, Fluo-4 calcium fluorescence, at 10 µM; active compounds read high
[17] = nonspecific potentiation of DAMGO calcium response – cell-based, HEK293 mu-opioid receptor line, counter-screen for TRPC4 allosteric potentiator project, confirmation (AID 449724;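 active = calcium signal rise more than 3 SD above the low-dose agonist control mean, in both duplicate plates and the primary screen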); conditions: HEK293 mu-opioid receptor cells, Fluo-4 calcium flux, at 10 µM, compound added before EC20 DAMGO stimulus; active compounds read high

CC(=O)Nc1ccc(S(=O)(=O)N2CCN(CCCOc3cc(C)ccc3C)CC2)cc1
inactive: outcome [1] | outcome [2] | outcome [3] | outcome [5] | outcome [6] | outcome [7] | outcome [8] | outcome [9] | outcome [10] | outcome [11] | outcome [12] | outcome [13] | outcome [14] | outcome [15] | outcome [16] | outcome [17]
active: potentiation [4] 24%

O=C(Nc1nc2c(s1)CN(Cc1ccccc1)CC2)c1c(F)cccc1F
active: potentiation [4] 10% | potentiation [15] 14%
inactive: outcome [1] | outcome [2] | outcome [3] | outcome [5] | outcome [6] | outcome [7] | outcome [8] | outcome [9] | outcome [10] | outcome [11] | outcome [12] | outcome [13] | outcome [14] | outcome [16] | outcome [17]

O=C(N/N=C/c1ccccc1F)NC1CCCCC1
inactive: outcome [2] | outcome [5] | outcome [6] | outcome [7] | outcome [8] | outcome [9] | outcome [10] | outcome [12] | outcome [14] | outcome [16] | outcome [17]
active: activation [1] 85% | potentiation [3] 12% | potentiation [4] 77% | activation [11] 36.5% | activation [13] 17.8% | potentiation [15] 107%

COc1ccc(CNCC(O)(c2ccccc2)c2ccccc2)cc1OC
inactive: outcome [1] | outcome [2] | outcome [3] | outcome [4] | outcome [5] | outcome [6] | outcome [7] | outcome [8] | outcome [9] | outcome [10] | outcome [11] | outcome [12] | outcome [13] | outcome [14] | outcome [15] | outcome [16] | outcome [17]

COc1ccccc1C(=O)NNC1=C(C(=O)C(F)(F)F)CCC1
inactive: outcome [2] | outcome [3] | outcome [4] | outcome [5] | outcome [6] | outcome [7] | outcome [8] | outcome [9] | outcome [10] | outcome [11] | outcome [12] | outcome [14] | outcome [15] | outcome [16] | outcome [17]
active: activation [1] 58% | activation [13] 11%

COc1ccc(CC2(CO)CCN(C/C=C/c3ccccc3OC)CC2)cc1
inactive: outcome [1] | outcome [2] | outcome [3] | outcome [4] | outcome [6] | outcome [7] | outcome [8] | outcome [9] | outcome [10] | outcome [11] | outcome [12] | outcome [13] | outcome [15] | outcome [16] | outcome [17]
active: inhibition [5] 79% | inhibition [14] 33.5%

CCOc1cc(O)c(-c2[nH]ncc2-c2nc(C)cs2)cc1CC
active: potentiation [4] 21% | potentiation [15] 20%
inactive: outcome [1] | outcome [2] | outcome [3] | outcome [5] | outcome [6] | outcome [7] | outcome [8] | outcome [9] | outcome [10] | outcome [11] | outcome [12] | outcome [13] | outcome [14] | outcome [16] | outcome [17]

Cc1ccc(NS(=O)(=O)c2ccc(NS(=O)(=O)c3cccs3)cc2)cc1
active: potentiation [15] 15%
inactive: outcome [1] | outcome [2] | outcome [3] | outcome [4] | outcome [5] | outcome [6] | outcome [7] | outcome [8] | outcome [9] | outcome [10] | outcome [11] | outcome [12] | outcome [13] | outcome [14] | outcome [16] | outcome [17]
